# Compound activity as filed in PubChem BioAssay.
# KB-V1 cytotox – KB-V1 MDR subline cytotoxicity; Potency, µM (series often up to 46.1 µM), actives largely listed as cytotoxic; AID 1347076; hit rate 3.4% among 400,000; KB-V1 MDR cells viability, CellTiter-Glo, 72 h; also: % is scaled to controls: 0 for no effect and ±100 for the full control effect; nearly all actives have a fitted effect of over 60% in size
#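 Potencies derive from concentration-effect curves fitted to normalized luminescence (CellTiter-Glo) of KB-V1 cells treated for 72 h at 37 degrees C in phenol-red-free DMEM containing 10% FBS.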
# KB-3-1 cytotox – KB-3-1 parental cell cytotoxicity. KB-3-1 viability, CellTiter-Glo ATP luminescence, 72 h. Potency, µM (doses to about 46.1 µM), actives largely listed as cytotoxic. hit rate 1.4% among 400,000. AID 1347075; also: % is scaled to controls: 0 for no effect and ±100 for the full control effect; nearly all actives have a fitted effect of over 60% in size
#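 Cells are dispensed, compounds pinned in, plates held at 37 °C for 72 h, then CellTiter-Glo is added and luminescence read after 10 minutes. Cell line: parental KB-3-1 in phenol-red-free DMEM, 10% FBS.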
# MCF10A rerep – inducers of DNA re-replication in MCF 10A breast cells | Potency, µM (titrated, usually from 46.1 µM), without a hit: top-dose activity, positive = re-replication, most hits filed as activators | MCF 10A DNA re-replication, Hoechst nuclear intensity, 48 h | hit rate 2.9% among 350,000 | AID 624296; also: % of control where 0% means no effect; nearly all actives have a fitted effect of over 50% in size
# HT1080 IDH1KD tx – HT-1080 IDH1 knockdown cell toxicity (counter line). HT-1080 IDH1 knockdown viability, ATP luminescence, 48 h. Potency, µM (highest dose often 46.1 µM), inactives show at the top dose activity, negative = toxicity, most hits filed as cytotoxic. hit rate 2% among 360,000;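 also: 0% = DMSO wells and -100% = cell-free medium wells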
#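 Viability of IDH1-knockdown HT-1080 fibrosarcoma cells was assessed by CellTiter-Glo after 48 h at 37 °C with titrated compound; concentration-effect curves were classified by fit quality and response size.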
# SW480 rereplic – DNA re-replication induction in SW480 cells | Potency, µM (top dose mostly 46.1 µM), for inactives: top-dose re-replication activation, usual class: activators | hit rate 1.8% among 340,000 | SW480 DNA re-replication, Hoechst DNA content imaging, 48 h; also: % of control where 0% means no effect; nearly all actives have a fitted effect of over 55% in size
#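 SW480 cells exposed to compounds for 48 hr at 37 C, 5% CO2, then Hoechst-stained 40 min. Nuclear DNA content imaged by fluorescence scanning (405 nm excitation, 500-530 nm emission); re-replication scored as increased high-intensity nuclei.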
# HT1080-NT tox – kills 2HG-producing HT-1080-NT fibrosarcoma cells | AID 686970 | HT-1080-NT fibrosarcoma viability, CellTiter-Glo ATP luminescence, 48 h | Potency, µM (series often up to 46.1 µM), inactives show at the highest dose activity, negative = less viability, most hits filed as cytotoxic | hit rate 1.6% among 360,000;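 also: NT is the 2HG producing partner of a matched IDH1 knockdown line; 0% = DMSO-treated cells and -100% = media-only wells without cells; nearly all actives have a fitted effect of over 55% in size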
#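 HT-1080-NT fibrosarcoma cells (2HG-overproducing), 750 cells/well in RPMI with 5% FBS, dosed after 2 h and incubated 48 h at 37C. CellTiter-Glo luminescence normalized to DMSO and no-cell wells; concentration-response curves fitted and classed.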
# The depositor's hits bear a star; i = inactive; ? = inconclusive; · = not tested or not shown; ! = repeats disagree; [ ] = another dose, or the depositor's remark. Most compounds without a hit are left out; they make up all but 7.9% or so of the library. Calls follow the shape of the dose curve; as a rule, active = well fitted curve in the direction sought with a large enough effect; inconclusive = small, poorly fitted or top-dose-only effect, or another doubt; inactive = no such curve, though single readings can be large; an effect the other way counts as inactive or inconclusive. Potency is read from the fitted curve at half-maximal effect.
SMILES,KB-V1 cytotox,KB-3-1 cytotox,MCF10A rerep,HT1080 IDH1KD tx,SW480 rereplic,HT1080-NT tox
O=S(=O)(N(Cc1ccccc1)[C@H](CO)Cc1ccccc1)N(Cc1ccccc1)[C@H](CO)Cc1ccccc1,i,i,23µM*,-4%,-1%,-5%
Cc1cc(C)n(CCNC(=O)c2cc(COc3ccc4ncccc4c3)on2)n1,i,?,-4%,-9%,-5%,1%
CCOc1ccc(CCNC(=O)c2cccc(S(=O)(=O)N3CCCCC3)c2)cc1OCC,6.5µM*,?,?,-28%,7%,-11%
Cc1ccc(OCC(=O)Nc2nnc(S(=O)(=O)N3CCc4ccccc43)s2)cc1,?,i,·,·,·,·
COc1cc(OC)cc(C(=O)Nc2ccc3nc(N4CCC(C)CC4)cc(C)c3c2)c1,i,i,·,·,·,·
O=C(c1ccco1)N1CCN(C(=O)c2cc3sccc3n2Cc2ccccc2)CC1,2.1µM*,?,-6%,?,-2%,-22%
CC1CCCC(C)N1S(=O)(=O)c1ccc(S(=O)(=O)NCCc2ccncc2)cc1 (stereo not given),?,i,-6%,-2%[9.24 µM],0%,-17%
CC1(C(=O)NS(=O)(=O)c2cccc(C#N)c2)CCN1C(=O)c1cccc2ccccc12 (stereo not given),?,i,·,25%,·,23%
COc1ccc(S(=O)(=O)Nc2cccc(-c3ccc4nncn4n3)c2)cc1F,?,i,5.8µM*,2.3µM*,5.2µM*,4.6µM*
CN(C)CCCNC(=O)C[C@H]1C[C@H](C(=O)N2CCCCC2)[C@@]2(CCc3ccccc3)c3[nH]c4cc(-c5ccco5)ccc4c3CCN2C1=O,?,?,?,?,6%,26µM*
Cc1ccc(C2Nc3ccccc3-n3c(-c4ccccc4)c4c(=O)n(C)c(=O)n(C)c4c32)o1 (stereo not given),i,i,·,·,·,·
C=CCn1c(-c2ccc(S(=O)(=O)N3CCOCC3)cc2)csc1=Nc1ccccc1,i,?,?,-17%,-5%,-13%
Cn1c(=O)c2c(nc(NCc3ccco3)n2C/C=C/c2ccccc2)n(C)c1=O,3.3µM*,i,?,-25%,?,-29%
COc1cc(NC(=O)c2ccccc2)c(OC)cc1NC(=O)Cc1ccc(Br)cc1,i,i,12µM*,-2%,?,1%
Cc1cccc(C)c1NC(=O)CN(C)C(=O)Cn1c(=O)cnc2ccccc21,?,i,-14%,5%,-5%,4%
COC(=O)c1ccc(COc2ccccc2/C=C(\C#N)C(=O)Nc2c(C)cc(C)cc2C)cc1,16µM*,12µM*,5.8µM*,18µM*,8.2µM*,9.2µM*
O=C(Nc1ccccc1N1CCCCC1)c1ccc(-c2ccc(Cl)cc2)o1,21µM*,8.2µM*,?,2.1µM*,2.9µM*,2.1µM*
Cc1[nH]n(-c2ccccc2)c(=O)c1C(=O)c1ccccc1,?,?,?,?,-136%,-22%
COc1cccc(C(=O)N/N=C/C(Br)=C/c2ccccc2)c1,3.7µM*,?,8.2µM*,12µM*,?,?
O=C1CCCN1Cc1ccccc1,i,i,-15%,16%,-6%,?
Cc1cccc(NS(=O)(=O)c2cc(C(=O)N3CCCCCC3)ccc2C)c1,?,i,10%,-6%,-1%,-2%
O=C(Nc1ccc(Cl)c(C(F)(F)F)c1)c1cc2nc(-c3ccc4c(c3)OCO4)cc(C(F)(F)F)n2n1,i,i,·,·,·,·
CCOC(=O)c1cc(-c2ccc(C)cc2)n(CCC(=O)NCc2ccccc2)c1C,i,i,·,·,·,·
Cc1nc(Nc2nc3c(c(=O)[nH]2)CCC3)nc2ccccc12,?,5.8µM*,?,?,-85%,?
CN(C)CCNC(=O)COc1cccc2c1OC(C)(C)C2,i,i,-7%,12%,14%,11%
